# Assay outcomes (PubChem)
# An excerpt weighted towards active compounds, which were near 9.2% of everything screened.
# SMN2 splice up – enhancers of SMN2 splice variant expression | HEK293 SMN2-luciferase splicing reporter, luminescence, 30-36 h | Potency, µM (highest dose often 46.1 µM), for the others: at the highest dose activity change, positive = activation, actives largely listed as activators | actives 2.8% (n = 210,000) | AID 1458; note: % of control where 0% means no effect; nearly all actives have a fitted effect of over 55% in size
#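 qHTS luciferase splicing reporter: luminescence rises when SMN2 exon 7 is included in transfected HEK293 cells. Compound exposure lasted 30-36 h at 37C, with 4.5 mM final sodium butyrate as control, followed by a ONE-Glo read.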
# ELG1 genotoxic – induces genotoxicity in HEK293T cells with luciferase-tagged ELG1; HEK293T ELG1-luciferase reporter, luminescence, 16 h; Potency, µM (doses to about 46 µM), for the others: at the top dose activity change, positive = activation, most hits filed as activators; actives 1.3% (n = 330,000); note: % of control where 0% means no effect; nearly all actives have a fitted effect of over 60% in size
#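 Quantitative HTS format in 1536-well plates. HEK293T ELG1-luciferase reporter cells receive test compound and are incubated 16 hr at 37 °C, 5% CO2; ONE-Glo added, 30 min room temperature, then luminescence read.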
# NPC1 promoter act – activates the NPC1 promoter | Huh7 NPC1 promoter luciferase reporter, 24 h | Potency, µM (top dose mostly 9.22 µM), inactives show top-dose activation, usual class: activators | AID 485313 | actives 2.4% (n = 320,000); note: % of control where 0% means no effect; nearly all actives have a fitted effect of over 60% in size
#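 Cells: Huh7 expressing luciferase under the NPC1 promoter, 1500/well. Seeded 2 h, compound added, incubated 24 h at 37 °C. Luciferase reagent, 10 min ambient, then luminescence.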
# ELG1 DNA repair – ELG1-dependent DNA repair inhibition | HEK293T ELG1-luciferase reporter, luminescence, 16 h; DNA damage induced by 5-fluorouridine | Potency, µM (titrated, usually from 46.1 µM), without a hit: top-dose activity change, negative = inhibition, most hits filed as inhibitors | actives 2.3% (n = 330,000); note: % is set by controls: 0 for no effect and ±100 for the full control effect; nearly all actives have a fitted effect of over 55% in size
#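 Cells (2,000 per well) received 5-fluorouridine plus test compound or DMSO and were incubated 16 hr at 37 °C, 5% CO2. Luciferase activity was read by luminescence 30 min after ONE-Glo addition; signal suppression marked inhibition of damage-induced ELG1 function.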
# Rab9 prom act – activates the Rab9 promoter. Huh7 Rab9 promoter-luciferase reporter, luminescence, 24 h. Potency, µM (doses to about 9.22 µM), inactives show top-dose activation, negative = inhibition, hits mostly activators. actives 2.8% (n = 320,000). AID 485297; note: % of control where 0% means no effect; nearly all actives have a fitted effect of over 60% in size
#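 Stable Rab9-luc Huh7, 1500 cells/well, 2 h settle; cmpd in DMSO, 24 h, 37 °C/5% CO2; luciferase reagent 10 min RT; luminescence.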
# FLuc counter – firefly luciferase modulation, counter-screen for miR-21 project; P08659; purified FLuc, Km substrates, luminescence inhibition; Potency, µM (doses to about 57.5 µM), without a hit: at the highest dose activity change, negative = inhibition, hits mostly inhibitors; actives 6.9% (n = 360,000);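 note: plate controls were vehicle for no effect and reference inhibitor for full effect; nearly all actives have a fitted effect of over 55% in size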
# Target sequence (P08659 whole entry, looked up): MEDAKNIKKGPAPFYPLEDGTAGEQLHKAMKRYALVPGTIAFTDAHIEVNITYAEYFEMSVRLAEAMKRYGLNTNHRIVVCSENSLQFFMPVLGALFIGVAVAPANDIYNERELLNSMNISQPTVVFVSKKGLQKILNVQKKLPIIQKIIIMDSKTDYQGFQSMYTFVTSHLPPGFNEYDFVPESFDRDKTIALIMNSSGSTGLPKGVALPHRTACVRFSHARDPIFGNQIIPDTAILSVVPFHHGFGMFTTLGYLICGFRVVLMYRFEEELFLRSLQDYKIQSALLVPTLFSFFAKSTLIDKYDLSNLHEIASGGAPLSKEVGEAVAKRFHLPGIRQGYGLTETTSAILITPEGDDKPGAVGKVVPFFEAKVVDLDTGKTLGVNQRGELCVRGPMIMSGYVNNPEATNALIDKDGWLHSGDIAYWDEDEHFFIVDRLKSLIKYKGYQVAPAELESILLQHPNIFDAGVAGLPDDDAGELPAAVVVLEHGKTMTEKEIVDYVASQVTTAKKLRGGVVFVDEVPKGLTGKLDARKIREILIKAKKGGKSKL
#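 Purified P. pyralis luciferase (10nM final) with 10uM D-luciferin and 10uM ATP (Km levels) in 50mM Tris acetate pH 7.5, 10mM Mg acetate, 0.01% Tween-20, 0.05% BSA; qHTS 6-point titration, ~60 µM downward; luminescence read.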
# Active calls of the source: *; ? = inconclusive; . = no result given; [ ] = dose if it differs, or a comment. Calls come from the whole dose curve; as a rule, active = well fitted curve in the direction sought with a large enough effect; inconclusive = small, poorly fitted or top-dose-only effect, or another doubt; inactive = no such curve, though single readings can be large; an effect the other way counts as inactive or inconclusive. Potency is the fitted concentration of half-maximal effect.
SMILES,SMN2 splice up,ELG1 genotoxic,NPC1 promoter act,ELG1 DNA repair,Rab9 prom act,FLuc counter
CCN(CC)CCC#CC1(O)c2ccccc2-c2ccccc21,.,-8%,-1%,0%,0%,2%
Cn1cnc([N+](=O)[O-])c1Sc1ncnc2nc[nH]c12,-41%,0%,-3%[46.1 µM],0.21µM*,-9%[46.1 µM],-1%
CC(C)Oc1ccc(N2CC(C(=O)Nc3ccccc3C(=O)NC3CC3)CC2=O)cc1 (stereo not given),.,1%,9%,?,-1%,3%
COc1cc(/C=N/NC(=O)c2ccc3c(c2)OCCO3)cc(Br)c1O,.,14%,2%,?,15%,11µM*
O=c1oc2ccccc2cc1-c1cn2cc(Cc3ccccc3F)sc2n1,1%,.,.,.,.,0.34µM*
CN1CCN(c2ccc(S(=O)(=O)N3CCCCC3)cc2NC(=O)Cc2c(F)cccc2Cl)CC1,.,1%,-1%,10%,-11%,5%
COc1ccccc1Nc1nc(NCC(C)C)nc(N)c1[N+](=O)[O-],.,-7%,-3%,8.2µM*,-10%,-5%
CC(NC(=O)C1CCN(c2nc3ccccc3nc2C(F)(F)F)CC1)c1ccccc1 (stereo not given),.,.,.,.,.,-5%
O=c1oc2ccc3ccccc3c2cc1-c1nnc(Nc2ccccc2F)s1,1%,.,.,.,.,-1%
CCOC(=O)c1c(NC(=O)CSc2cn(CCNC(=O)c3ccc(OC)cc3)c3ccccc23)sc2c1CCCC2,3%,.,.,.,.,-11%
O=C(COC(=O)Cc1ccc(Br)cc1)NC1CCCC1,.,0%,.,3%,.,.
O=C(CCC1N=C2c3ccccc3N=C(SCC(=O)Nc3ccccc3F)N2C1=O)NCc1ccco1 (stereo not given),14%,.,.,.,.,-3%
CCOC(=O)CNC(=O)c1ccc(OCC(F)(F)F)cc1,13µM*,11%,?,?,2µM*,?
Cc1nc(-c2nc(-c3c(C(=O)NN)noc3C)cs2)cs1,?,0%,24%,?,?,17µM*
COc1ccc(C(=O)NCC(c2ccc(N(C)C)cc2)N2CCc3ccccc32)cc1 (stereo not given),.,.,.,.,.,-2%
COc1cc(/C=C/c2ccc(O)cc2)cc(OC)c1,.,.,?,.,3.2µM*,13µM*
CCc1ccc(Sc2cc(C(=O)NCc3cccc(OC)c3)c3ccccc3n2)cc1,.,.,.,.,.,5%
CCOC(=O)N1CCc2c(sc(NCc3sccc3C)c2C(=O)Nc2ccc(OC)cc2OC)C1,.,.,.,.,.,11µM*
COc1cc(/C=C(\C#N)C(=O)c2c[nH]c3ccccc23)cc(OC)c1O,-46%,4%,0%,-5%,-4%,15µM*
COCCNS(=O)(=O)c1cc(F)ccc1OC,3.2µM*,-3%,1%,2%,-4%,0%
CCC(CO)Oc1cc(NC(=O)c2ccccc2F)c2ncn(C(C)C)c2c1 (stereo not given),.,-3%,.,5.2µM*,.,.
COc1cccc(COc2ccc3ccc(=O)oc3c2)c1,.,?,?,?,3.2µM*,13µM*
O=C(Nc1ccc(S(=O)(=O)N2CCCCC2)cc1)c1ccncc1,.,0%,-3%,?,-6%,-1%
COc1ccc(Cl)cc1N(C)C(=O)Cc1noc2ccc(C)cc12,.,.,.,.,.,-3%
O=C(Nc1ccc(Cl)cc1F)c1cc(S(=O)(=O)NC2CCCCCC2)ccc1F,.,.,.,.,.,-2%
SMILES,SMN2 splice up,ELG1 genotoxic,NPC1 promoter act,ELG1 DNA repair,Rab9 prom act,FLuc counter
COc1ccccc1N/N=C/c1ccc2c(c1)OCO2,-15%,17%,10%,?,1%,9.5µM*
Cc1cc(NS(=O)(=O)c2ccc(NC(=S)NC(=O)c3ccc(C(C)(C)C)cc3)cc2)no1,0%,2%,-4%,-19%,1%,11µM*
O=C(CNC(=S)N(Cc1ccccc1)Cc1ccccc1F)NCc1ccc(Cl)cc1,-33%,-7%,-6%,23µM*,-6%,4%
CC(=O)Nc1cccc(C(=O)N/N=C/c2ccccc2F)c1,?,7.3µM*,3.2µM*,?,0.79µM*,1.3µM*
COc1ccc(CCNC(=O)C(=O)NCC2OCCN2S(=O)(=O)c2ccc(OC)c(OC)c2)cc1 (stereo not given),.,-3%,7%,?,5%,-13%
CCC(C)OC(=O)n1ccc(C(=O)Nc2nccs2)n1 (stereo not given),41%,7%,0%,?,4%,17µM*
CC(=O)Nc1ccc(S(=O)(=O)NC2(C(F)(F)F)C(=O)Nc3c2c(=O)[nH]c(=O)n3-c2ccc(C)cc2)cc1 (stereo not given),-3%,.,.,.,.,-14%
CC(CC(=O)Nc1ccc(F)cc1)S(=O)(=O)c1cc2c3c(c1)CCN3C(=O)CC2 (stereo not given),.,.,.,.,.,-2%
Cc1cc(C)nc(SCC(=O)c2ccc(F)cc2)n1,.,8%,9%,21%,21%,-13%
CCn1c(COc2cccc(C)c2C)nnc1SCC(=O)Nc1cc(C)on1,.,4%,1%,-13%,-2%,-2%
CCCS(=O)(=O)c1cnc(C2COc3ccccc3O2)nc1N (stereo not given),.,?,-23%,?,-32%,0.12µM*
O=C1C(Nc2ccc(O)cc2)=C/C(=N/S(=O)(=O)c2cccs2)c2ccccc21,-100%,-22%,-44%,6.5µM*,-43%,?
COc1ccc(COc2ccccc2C(=O)NCc2ccccc2)cc1F,-50%,-7%,0%,26µM*,-11%,-1%
CCCCCCN(C(=O)CCCCCN1C(=O)NC(c2ccc3ccccc3c2)C(C(=O)OCc2ccccc2)=C1C)C(C(=O)NCCCC)c1ccc(OCC(=O)OC)c(C(=O)OC)c1 (stereo not given),-9%,.,.,.,.,.
CCN1CCc2nc(NC(=O)c3ccc4c(c3)OCCO4)sc2C1,?,?,?,?,?,11µM*
O=C(c1ccc2c(=O)n(-c3ccccc3)c(=S)[nH]c2c1)N1CCN(c2ccccc2)CC1,.,-6%,-3%,?,-1%,.
Cc1ccsc1C(=O)OCc1csc(-c2ccccc2)n1,16µM*,7.3µM*,?,?,4µM*,0.6µM*
NC(=O)[C@@H]1CCCN1C(=O)c1ccc2oc(CCc3ccccc3)nc2c1,.,?,?,?,?,-19%
CCc1cccc(NC(=O)C(CC(C)C)NS(=O)(=O)c2ccc3c(c2)oc(=O)n3C)c1 (stereo not given),-1%,.,.,.,.,-3%
O=C(Nc1ccc(OC(F)F)c(Cl)c1)c1ccccn1,11µM*,2.3µM*,1µM*,?,0.63µM*,3.4µM*
